Hits are enriched below; roughly 21% of the tested compounds scored in any of these assays.
Pf growth 96h: P. falciparum growth inhibition at 96 hour, primary screen for plastid delayed-death inhibitors; P. falciparum luciferase reporter growth, 96 h; 320,000 compounds, 6.9% hits; Potency, µM (series often up to 28.7 µM), hits mostly inhibitors
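P. falciparum expressing integrated firefly luciferase grown in erythrocytes (2% hematocrit, 0.05% parasitemia final) with compounds for 96 hours at 37 C, 5% CO2. Growth inhibition read as loss of luminescence after adding luciferase detection reagent.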
Pf growth 48h: P. falciparum growth inhibition at 48 hours (one generation); 310,000 compounds, 5.9% hits; Potency, µM (series often up to 28.7 µM), most hits filed as inhibitors; P. falciparum luciferase growth in erythrocytes, 48 h
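Erythrocytes infected with P. falciparum carrying an integrated firefly luciferase reporter (2% hematocrit, 0.1% parasitemia final) were exposed to compounds in RPMI 1640 with 0.5% Albumax at 37 C, 5% CO2. Growth inhibition was scored as reduced luminescence.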
Shiga inhibitor: inhibitors of Shiga toxin in Vero cells | Vero cells, Shiga toxin protein synthesis inhibition reporter | inhibition, % at 38.7 µM | 290,000 compounds, 9.2% hits | AID 2315; in the data active = inhibition mostly above about 28%, no sharp cut-off; inactive = mostly below about 43%
NS1 inh: inhibitors of influenza NS1 protein function; Potency, µM (titrated, usually from 46.1 µM); 270,000 compounds, 0.4% hits; AID 2326; calls by dose curve; also: actives are rising curves; nearly all actives have a fitted effect of over 50% in size
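Recovery from NS1-induced slow growth read by OD600 in budding yeast switched to galactose assay medium (pH 6.0, -URA) at 1:100 dilution. Compound 23 nl per well; the matching strain lacking NS1 serves as control.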
Sm TGR block: S. mansoni TGR enzyme inhibition. Q962Y6. purified TGR, DTNB reduction, TNB absorbance 405 nm. Potency, µM (series often up to 114 µM), usual class: inhibitors. 360,000 compounds, 3% hits; also: nearly all actives have a fitted effect of over 60% in size
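First, TGR (20 nM dispensed) and NADPH were mixed with compound. Second, a 15 min room-temperature incubation followed. Third, further NADPH and then DTNB were added to start the reaction. Finally, TNB absorbance was monitored kinetically.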
CHX counter: affects cycloheximide protein synthesis inhibition readout, counter-screen; 300,000 compounds, 12% hits; AID 2314; max response, %; cell reporter, cycloheximide protein synthesis inhibition counterscreen; in the data active = max response mostly above about 13%, no sharp cut-off; inactive = mostly below about 14%; also: read at 38.3 µM for the half of the compounds with a filed dose
Of the large screens only hits and unclear results are named; the others gave an inactive call. Unless noted, calls follow the shape of the dose curve; as a rule, active = well fitted curve in the direction sought with a large enough effect; inconclusive = small, poorly fitted or top-dose-only effect, or another doubt; inactive = no such curve, though single readings can be large; an effect the other way counts as inactive or inconclusive.

CC1CCCC(NC(=O)C2CCN(S(=O)(=O)c3cccc4nonc34)CC2)C1C (configuration not stated)	none
CC1CCCCC12NC(=O)N(CC(=O)OCC(=O)c1ccc(OC(F)F)cc1OC(F)F)C2=O (configuration not stated)	none
Cc1cc(Br)ccc1SCC(=O)OCC(=O)NCc1ccco1	Sm TGR block 25µM
COc1cccc(NC(=O)c2cccs2)c1	Pf growth 96h inconclusive, Shiga inhibitor 135, CHX counter 54
COC(=O)c1cc(S(=O)(=O)NCc2cccs2)c[nH]1	Pf growth 96h 11.7µM
Cc1ccc(C(=O)CCS(=O)(=O)c2ccc(Cl)cc2)cc1	Sm TGR block 0.35µM
COc1ccc(Cc2nc3ccc(C(=O)N(C)CCc4cnn(C)c4)cc3o2)cc1OC	Pf growth 96h inconclusive
CCOC(=O)CSc1nc(N2CCOCC2)c2c(c1C#N)CC(C)(C)OC2	Pf growth 96h inconclusive
Cc1ccc(NC(=O)CCOc2ccccc2)cc1	Shiga inhibitor 62, Sm TGR block inconclusive, CHX counter 54
O=C(/C=C\Nc1ccc2c(c1)OCO2)c1cccs1	Shiga inhibitor 66.5, CHX counter 6.9
COC(=O)CSc1nc2cc3c(cc2cc1C)OCO3	Shiga inhibitor 55, CHX counter 27
COc1cc(C2SCC(=O)N2c2nnc(C34CC5CC(CC(C5)C3)C4)s2)cc(OC)c1OC (configuration not stated)	Pf growth 48h 14.7µM
O=C(CN1CCN(CCN2C(=O)c3cccc4cccc(c34)C2=O)CC1)c1ccc(Cl)cc1	Pf growth 96h inconclusive, Pf growth 48h inconclusive, Sm TGR block 14µM
O=C(NCC1CCCO1)NC1(C(F)(F)F)Oc2ccccc2O1 (configuration not stated)	Sm TGR block inconclusive
Cc1cc(C)c(C(=O)Cn2nc(C)c([N+](=O)[O-])c2C)cc1C	none (no result: NS1 inh)
COc1ccc(OC)c(NC(=O)CN2C(=O)NC3(CCCc4ccccc43)C2=O)c1 (configuration not stated)	Pf growth 96h inconclusive (no result: Shiga inhibitor, NS1 inh, CHX counter)
CCN(Cc1ccccc1)C(=O)Cn1cc(S(=O)(=O)Cc2cccc(Cl)c2)c2ccccc21	none (no result: Pf growth 96h, Pf growth 48h, Shiga inhibitor, NS1 inh, CHX counter)
CN1CCC(=NNC(=O)C(=O)Nc2cccc(Br)c2)CC1	none (no result: NS1 inh)
CC(C)CCNC(=O)C1CC(=O)N(C2CCCC2)C1 (configuration not stated)	none (no result: Pf growth 48h)
COc1cccc(/C=C2\SC(=S)N(CCCC(=O)N(CCO)c3ccccc3)C2=O)c1	Pf growth 96h 1.9µM, Pf growth 48h 12µM
Cc1ccc(-c2noc(CNC(=O)c3ccc4c(c3)OCO4)n2)cc1	none
O=C(CSc1cn(CCNC(=O)c2c(F)cccc2F)c2ccccc12)Nc1ccccc1F	none (no result: Pf growth 96h, Pf growth 48h, Shiga inhibitor, NS1 inh, CHX counter)
O=C(CC1SC(N2CCCC2)=NC1=O)Nc1ccc(C(=O)Nc2ncccc2O)cc1 (configuration not stated)	Pf growth 96h inconclusive, Pf growth 48h 2.6µM (no result: Shiga inhibitor, NS1 inh, CHX counter)
CN1CCN(CCC(=O)Nc2cccc(Br)c2)CC1	none
CC(=O)OCc1cc(-c2nc3ccccc3[nH]c2=O)nn1-c1ccc(Cl)cc1	none
C#CCOCCOCCOCCNc1nc(N2CCN(C(=O)CCCCCCCCCCNC(=O)[C@@H](CCC(=O)O)n3cc(CCCCCN)nn3)CC2)nc(N2CCN(C(=O)CCCCCCCCCCNC(=O)[C@H](CO)n3cc(CCCCCN)nn3)CC2)n1	Pf growth 96h 5.86µM, Pf growth 48h 2.08µM, Sm TGR block inconclusive (no result: Shiga inhibitor, NS1 inh, CHX counter)
Cc1ccc(C(c2c(C)[nH][nH]c2=O)c2c(C)[nH][nH]c2=O)cc1	Pf growth 48h inconclusive
COc1ccc(C(=O)Nc2ccnn2C2CCN(C(=O)c3cccnc3)CC2)cc1	Pf growth 96h inconclusive, Shiga inhibitor 60, CHX counter 30
CCOC(=O)c1cc(CC)sc1NC(=O)C(c1ccccc1)c1ccccc1	Pf growth 96h 8.3µM, Pf growth 48h inconclusive
Nc1c(-c2ccccc2)cnn1-c1cccc(Cl)c1	Shiga inhibitor 81.5, CHX counter 51.4
CCOc1cc2c(cc1OCC)C(CC(=O)O)N(C(=O)Nc1ccc(Br)c(C)c1)CC2 (configuration not stated)	none (no result: Pf growth 96h, Pf growth 48h, Shiga inhibitor, NS1 inh, CHX counter)
CC(C(=O)O)n1ncc2ccccc2c1=O (configuration not stated)	Pf growth 48h 2.6µM
Cc1cccc(C)c1OCC(O)Cn1nnc2ccccc21 (configuration not stated)	CHX counter 16

Source: PubChem BioAssay (National Center for Advancing Translational Sciences (NCATS))
